From PubChem BioAssay
A selection: hits, their analogues and other compounds. The true share with any hit is near 2.8%.
KKLEB tox: reduces viability of KKLEB cystic fibrosis airway cells. activity change (cytotoxicity), % at 5 µM. KKLEB CF airway cells viability, ATPlite luminescence, overnight; stronger effect = lower value; cells stimulated with P. aeruginosa culture filtrate. hit rate 0.36% among 360,000;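 active = corrected activity change at or below -50% at 5 µM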
CF NFkB inh: cystic fibrosis NF-kB activation inhibition; KKLEB NF-kB-GFP reporter, PAF-induced, GFP fluorescence overnight; inhibition, % at 5 µM; hit rate 0.86% among 360,000; AID 588850;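 active = at least 50% inhibition at 5 µM, scaled per plate between neutral and stimulator controls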;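 note: PAF is a Pseudomonas aeruginosa culture filtrate used as stimulus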
HIF-2a inh: inhibitors of HIF-2a; 786-0 RCC cells HIF-2a reporter, luciferase luminescence, overnight; inhibition, % at 18.8 µM; hit rate 0.72% among 360,000; AID 624352;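 active = inhibition of the luminescence signal of 40% or more relative to plate controls, in a single-dose primary screen at 18.75 µM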
Shn3 inh set2: reduces Shn3 3'UTR luciferase signal in osteoblasts | Clone20 osteoblast Shn3 3'UTR firefly luciferase, 24 h | inhibition, % at 12.5 µM | hit rate 0.52% among 360,000 | AID 588674;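 active = mean inhibition of at least 75% with every replicate also reaching 75%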
MITF TRPM1 inh: MITF TRPM1 promoter inhibition in SK-MEL-5 cells; SK-MEL-5 TRPM1 promoter luciferase, 24 h; hit rate 0.83% among 330,000; inhibition, % at 12.5 µM;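 active = mean inhibition across replicates of 60% or more, whatever share of single replicates reaches that level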
Peg3 prom inh: inhibitors of Peg3 promoter. inhibition, % at 20 µM. HeLa PEG-Prom luciferase reporter, luminescence, overnight. hit rate 1.7% among 360,000;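 active = inhibition of at least 50% at 20 µM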
CF NFkB conf: CF NF-kB inhibition confirmation, single concentration | shares compounds with CF NFkB inh | KKLEB CF airway cells, PAF-induced NF-kB-GFP fluorescence, overnight | inhibition, % at 5 µM | hit rate 64% among 1,300; in the data active = inhibition above about 40%;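 note: stimulus PAF is a Pseudomonas aeruginosa filtrate and not platelet activating factor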
Each line names hits and unclear results; the compound was inactive in the other large screens (follow-up assays come after a bar, where shown).

O=C(N/N=C/c1coc2ccc(Cl)cc2c1=O)c1ccc(O)cc1	CF NFkB inh 51 | CF NFkB conf inactive
Cc1ccc(C(=O)c2cncc(Br)c2)cc1	CF NFkB inh 50.3 | CF NFkB conf 61.5
CN1CCN(c2ccc(NC(=S)NC(=O)c3cccc4c(Br)cccc34)cc2)CC1	none
CC1(C)CC(=O)C(C2C3=C(CC(C)(C)CC3=O)Oc3c(Br)cc(Br)cc32)=C(O)C1 (stereo not given)	CF NFkB inh 56.1 | CF NFkB conf 56.8
CC(C)(C)C(=O)NN=C1CCC(c2ccccc2)CC1 (stereo not given)	none
c1cnc2ccc(-n3ccnc3)cc2c1	CF NFkB inh 55 (no result: MITF TRPM1 inh) | CF NFkB conf 49
Cc1ccc2nc(SCC(=O)Nc3cc(C(F)(F)F)ccc3N3CCOCC3)[nH]c2c1	CF NFkB inh 50 | CF NFkB conf 78
Cc1cc(C)c(C#N)c(SCc2nnc(-c3ccccc3[N+](=O)[O-])o2)n1	none
O=C(CCS(=O)(=O)c1ccccc1)N(CCCN1CCOCC1)c1nc2ccccc2s1	CF NFkB inh 72.8, Peg3 prom inh 107.9 | CF NFkB conf 54.9
CCCCOc1ccc(S(=O)(=O)NC(=O)C2(C)CCN2C(=O)c2c(C)noc2C)cc1 (stereo not given)	none (no result: MITF TRPM1 inh)
CC(=O)c1sc(NC(=O)CCS(=O)(=O)c2ccc(Cl)cc2)nc1C	CF NFkB inh 56 | CF NFkB conf 40
O=c1c2ccccc2nnn1CSc1ncnc2ccccc12	CF NFkB inh 66 | CF NFkB conf 41
C[C@H]1CCC[C@]2(C)C[C@H]3OC(=O)C(CN4CCCCCC4)[C@H]3C=C12 (stereo not given in full)	CF NFkB inh 74, MITF TRPM1 inh 78 | CF NFkB conf inactive
Cn1cc(S(=O)(=O)N2CCCC2)cc1C(=O)N1CCN(c2ccccc2)CC1	none
C#Cc1cccc(Nc2nc(NC(C)C)nc3ccsc23)c1	CF NFkB inh 50 (no result: MITF TRPM1 inh) | CF NFkB conf inactive
COc1cc(C(=O)c2cc3c(cc2C)OCO3)cc(OC)c1OC	CF NFkB inh 57.6 (no result: MITF TRPM1 inh) | CF NFkB conf 82.5
O=S(=O)(Nc1nc2ccccc2nc1N1CCN(c2ccccc2F)CC1)c1ccc(Cl)cc1	CF NFkB inh 61 | CF NFkB conf 66
COc1ccc(C(=O)Nc2cccc(NC(=O)c3ccc(OC)c(OC)c3)n2)cc1OC	CF NFkB inh 84 | CF NFkB conf 62
CCCCNc1c(-c2cccc(-c3ccc(OC)cc3)c2)nc2ccc(C)cn12	CF NFkB inh 68.3, Peg3 prom inh 68.8 | CF NFkB conf 91.2
COc1cc(CNC(=O)Nc2nc(C(N)c3ccccc3)cs2)cc(OC)c1OC (stereo not given)	none (no result: MITF TRPM1 inh)
CN(C)S(=O)(=O)c1ccc(F)c(C(=O)Nc2ccccc2C(=O)NC2CC2)c1	none
COc1ccccc1C(=O)Nc1nnc(SCC(=O)NC2CCCC2)s1	none
CCCn1c(C)cc(C(=O)COc2ccc(C)nc2[N+](=O)[O-])c1C	none
Cn1c(=O)c2c(SCC(N)=O)nc(CC(C)(C)C)nc2n(C)c1=O	none
O=c1c2ccccc2nc(/C=C/c2cc(Br)ccc2O)n1CCCO	none
COc1ccc(NC(=O)Cc2ccccc2)cn1	none
C[C@@H]1CN([C@@H](C)CO)C(=O)CCCn2nncc2CO[C@H]1CN(C)S(=O)(=O)c1ccccc1C#N	none (no result: MITF TRPM1 inh)
CC(C)NC(=O)c1cnc(N2CCN(c3ccccn3)CC2)c2ccccc12	none
O=C(COC(=O)CN1C(=O)COc2ccccc21)NCc1ccc(F)cc1	none
O=C(NCc1cccnc1)c1ccc(Cn2c(=S)[nH]c3ccc(Br)cc3c2=O)cc1	CF NFkB inh 52 | CF NFkB conf inactive
CCCCC(=O)N(C)c1c(CC)nc2c(OCCOc3ccc(F)cc3)cccn12	none (no result: MITF TRPM1 inh)
C=C1CCC[C@]2(C)C[C@H]3OC(=O)C(CNC(C)(CO)CO)[C@H]3CC12 (stereo not given in full)	CF NFkB inh 75 | CF NFkB conf inactive
CN1CCN(C(=O)c2ccc(S(=O)(=O)N(C)c3ccccc3)cc2)CC1	none (no result: MITF TRPM1 inh)
Cc1ccc(-c2nc(C)sc2CC(=O)OCC(=O)Nc2ccc(F)c(Cl)c2)cc1	none
Cc1cc(CNC(=O)COc2ccc(F)cc2Cl)cc(C)c1O	none
C/C(=N\Nc1cc(N2CCOCC2)ncn1)c1cccc([N+](=O)[O-])c1	CF NFkB inh 56.1, Peg3 prom inh 102.4 | CF NFkB conf 64.0
